Test results as given in publication PMC7819943, “Rice protein-binding microarrays: a tool to detect cis-acting elements near promoter regions in rice”.
The full ranking holds about 68,000 sequences; the median of “fluorescence intensity (a.u.)” is about 9,100, and the highest 2% start at about 16,000. The full list was thinned out, with the highest values kept by preference.

Target: OsWRKY34 (Oryza sativa, UniProt Q0JBA9 1-250)
Assay: protein-binding microarray (RPBM); PBS, 2% BSA, 51.3 ng/ul salmon testes DNA, 50 uM zinc acetate, 200 nM TF, 25 C, 1 h; high values mean tight binding
Details: protein: recombinant; tags: N-terminal polyhistidine and DsRed monomer fusion (pET32a); label: CyDye5-dUTP incorporated in the synthesized complementary strand; 3' TTTTT single-stranded linker to array surface; dsDNA, one strand shown
Procedure, shortened: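 Binding signal is defined as the fluorescence intensity of each feature in arbitrary units, read on an Axon 4000B scanner. Transcription factors with N-terminal polyhistidine and DsRed fusions came from E. coli BL21-CodonPlus and were purified on Ni–NTA. They were incubated at 200 nM for 1 h at 25 °C on a custom Agilent array that had been made double-stranded with Cy5-dUTP, with 50 µM zinc acetate present, and the array was washed.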

Sequence of OsWRKY34 (Q0JBA9 entry or part of it): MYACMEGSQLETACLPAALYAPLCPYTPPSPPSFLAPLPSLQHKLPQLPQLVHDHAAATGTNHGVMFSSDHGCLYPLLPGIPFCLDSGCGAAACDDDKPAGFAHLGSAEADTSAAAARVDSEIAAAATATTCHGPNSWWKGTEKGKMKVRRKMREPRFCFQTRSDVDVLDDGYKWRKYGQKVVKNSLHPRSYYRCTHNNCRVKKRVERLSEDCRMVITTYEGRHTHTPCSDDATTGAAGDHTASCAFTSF

Sequence	binding signal
GGTTTGGTTGGGGTTTAGGTCTCGGGGCGGCGCGGAGGCGCGGAGTCACCTAGTGCAG	17700 fluorescence intensity (a.u.)
GTGTGGTGCGAGCAGTGATATTTTCTGTGTTGGGTCTGGGCGGAGTCACCTAGTGCAG	8120 fluorescence intensity (a.u.)
CTCGCGCGCCCCGCCCGTTTCGCCTCGGCCGCCTCCTCCACGGAGTCACCTAGTGCAG	8480 fluorescence intensity (a.u.)
TTTTGCCCTTTTTCTCTCGCCAGCTCGGACCCGTCGTGACCGGAGTCACCTAGTGCAG	8730 fluorescence intensity (a.u.)
CACGTACGCCGCCGTGTCTCATCACGAGCTCGATCGTTTCCGGAGTCACCTAGTGCAG	8240 fluorescence intensity (a.u.)
GTAGATGTCGGGTGGGATGGTTTCAGGAAAAGAAACATGACGGAGTCACCTAGTGCAG	12800 fluorescence intensity (a.u.)
TTTTTTGTTTTTTCTTTGAATTCTTTCCTTACGATTTTTGCGGAGTCACCTAGTGCAG	13400 fluorescence intensity (a.u.)
AATGTATGACGCAGTTGACTTTGTGACAAACGTTTGACCTCGGAGTCACCTAGTGCAG	12300 fluorescence intensity (a.u.)
TTTTCTTTTTCAATGTATGATTCTGTTGACTTTTCAGATACGGAGTCACCTAGTGCAG	11600 fluorescence intensity (a.u.)
GATGTGCCAATGGTTTCTTTCTCTTTCTTTCTCTTTAAAACGGAGTCACCTAGTGCAG	8910 fluorescence intensity (a.u.)
ACTTTATTGTTTTTCTTCTTATTTTATTTCTCTGTTCTTTCGGAGTCACCTAGTGCAG	10300 fluorescence intensity (a.u.)
ACGGGGCGCATTTATTCATCCCCACCTTTGTTCATCAGTTCGGAGTCACCTAGTGCAG	11600 fluorescence intensity (a.u.)
ATACTGAGAAAGTGCCAAGTTTTTGTCTGCTTCATGTAACCGGAGTCACCTAGTGCAG	8110 fluorescence intensity (a.u.)
TTCACAGTGTAGTTGTTTTATTTAGCCAGTATTTTTTTTTCGGAGTCACCTAGTGCAG	8820 fluorescence intensity (a.u.)
CCCATCGCATCTTTCCCACTCGCCCCACGCCCGCACGTCTCGGAGTCACCTAGTGCAG	18800 fluorescence intensity (a.u.)
AAAGTTGGGGTCAGGTGGTTTTGGTTCTGTGTTCAAGGGACGGAGTCACCTAGTGCAG	11500 fluorescence intensity (a.u.)
ATAAACATAAACTTCCAACATTTCCGTCACATCATTCTAACGGAGTCACCTAGTGCAG	8970 fluorescence intensity (a.u.)
ATTTGATACTTCTCTCGCCTTTCTTTATTATTCTCCCGCTCGGAGTCACCTAGTGCAG	8420 fluorescence intensity (a.u.)
CGGTTGCGGGTGGGCAGCGGCAGCGTCGCCGGCTGGGGCGCGGAGTCACCTAGTGCAG	9840 fluorescence intensity (a.u.)
TGTTCTGCCGGGGTTGTTGCTTACTGATGCAAAACTCTTTCGGAGTCACCTAGTGCAG	9240 fluorescence intensity (a.u.)
TTGCTTCCTTTGTCCTTACTGACATTATTACCTCAGAGACCGGAGTCACCTAGTGCAG	8870 fluorescence intensity (a.u.)
TCGTCGGTGGTGTGGGGAGGAGAAGATGGCCGGAGAGGAACGGAGTCACCTAGTGCAG	15000 fluorescence intensity (a.u.)

Sequence	binding signal
CACAACTATTTCTACTTTTATCATTCCTACCTTTTCTAATCGGAGTCACCTAGTGCAG	8180 fluorescence intensity (a.u.)
GAAGCTTCCTCGTCGTCCTTTGTTGGGTTGGGTTGGGTTGCGGAGTCACCTAGTGCAG	21000 fluorescence intensity (a.u.)
CCAATATCACGTTGTCCTAGCTCTGCCAACGACTTCATCTCGGAGTCACCTAGTGCAG	8320 fluorescence intensity (a.u.)
CTTAATCGGTATGGGGAGAGTGTTCTTATTGTTTCATTTACGGAGTCACCTAGTGCAG	16800 fluorescence intensity (a.u.)
GGTTGGTGACGCGTTGTTGTTTGTTCCTCAAATTTGTTCTCGGAGTCACCTAGTGCAG	16500 fluorescence intensity (a.u.)
CGACAGTTTCCTTTTTCGCGACCACTTCCGATCTCCTAAACGGAGTCACCTAGTGCAG	17000 fluorescence intensity (a.u.)
GAGAGAGGGGTTGGGTTTGGTTGGTGTTTGTGTGGAGATGCGGAGTCACCTAGTGCAG	12800 fluorescence intensity (a.u.)
GGTTTGGTTTTGTTTAGTGGGTTAGAAGCCAATGAGAGCACGGAGTCACCTAGTGCAG	10300 fluorescence intensity (a.u.)
TTCCTGTTCCTGCAAGAAAACGCTCATCCTCTTGCTTTTTCGGAGTCACCTAGTGCAG	9650 fluorescence intensity (a.u.)
ACTCCGGCGGGTTAGGGTTTGGGGTTGGGGTGAGGGTAGGCGGAGTCACCTAGTGCAG	10900 fluorescence intensity (a.u.)
TTCGGGTTTTTTTTTTGTTTATTTTGTCTTTCGCTTTTCACGGAGTCACCTAGTGCAG	14900 fluorescence intensity (a.u.)
GTATTATGGGTGGAGGCGGGCGGCTGAGCTGTTCCTGGGCCGGAGTCACCTAGTGCAG	8880 fluorescence intensity (a.u.)
CCCAAATCCATCCAGCCCGTCGCCGCCCGCCGCCCGCCGCCGGAGTCACCTAGTGCAG	8860 fluorescence intensity (a.u.)
CGCCGTTGACTTTTTGTTTAACGTTTGACCATTTGTCTTACGGAGTCACCTAGTGCAG	24400 fluorescence intensity (a.u.)
ATGGCATTGAGCATTACAGTTGAATTTGTGTAGTTTTTAGCGGAGTCACCTAGTGCAG	8390 fluorescence intensity (a.u.)
AAAGGTGAGTAGTGGTTTCTGGGTTGCGTCTCCCTTTTTCCGGAGTCACCTAGTGCAG	12600 fluorescence intensity (a.u.)
GGAGGAGGAGCTAGGGTTTCGGATGGGAGGAGGAGGAGGGCGGAGTCACCTAGTGCAG	8800 fluorescence intensity (a.u.)
AATTCCGGCCCAATAGTCACTTGTGTTGGCCACTTCGCCTCGGAGTCACCTAGTGCAG	9010 fluorescence intensity (a.u.)
CAGATCGACTCGACTCGACCAGGTTCTCTCGTTTTTACTCCGGAGTCACCTAGTGCAG	9940 fluorescence intensity (a.u.)
TTCCTTTGTTTAGTTGTTTGTTTTACATTCCACTCTACTACGGAGTCACCTAGTGCAG	9220 fluorescence intensity (a.u.)
AAATTTTGACTCCTTCAGTTAATGATTTTCGTATACAAATCGGAGTCACCTAGTGCAG	8180 fluorescence intensity (a.u.)
TCTTGTGTACGTTGTGTGTTGTCATTGTGTGTCTGTCTTACGGAGTCACCTAGTGCAG	17200 fluorescence intensity (a.u.)
